Source: the antibiotic and cytotoxicity screens of Wong et al. (2023)
About 500 (1.3%) of roughly 39,000 compounds were called active. Shown is part of a subset that was picked to be rich in actives.

Each compound was assayed on S. aureus RN4220 (assay: growth inhibition call (relative growth <= 0.2)). Conditions: 50 µM.

Growth inhibition call, inactive:
Cc1ccc(-n2cnc3cc(NCc4cccs4)ccc32)cc1, C[C@H]1CN([C@@H](C)CO)C(=O)Cc2cc(NS(=O)(=O)c3cn(C)cn3)ccc2O[C@H]1CN(C)S(=O)(=O)c1cn(C)cn1, CCCCN(CCCC)CCCOC(=O)c1ccc(N)cc1.O=S(=O)(O)O, CN1C(=O)c2cc(NC(=O)C3CCC3)ccc2OC[C@H]2O[C@H](CC(=O)NCCc3ccncc3)CC[C@H]21, O=C(N[C@@H](c1ccc(-c2ccccc2)cc1)c1cnccn1)C1CCN(Cc2cccc(C(F)(F)F)c2)CC1, CCn1cc(C(=O)O)c(=O)c2cnc(N3CCNCC3)nc21, O=C(CCCCCCC(=O)N/N=C/c1cc(I)cc(I)c1O)NO, C[C@H](CO)N1C[C@H](C)[C@@H](CN(C)S(=O)(=O)c2cn(C)cn2)Oc2ccc(NC(=O)C3CC3)cc2C1=O, C[C@@H]1CN([C@@H](C)CO)C(=O)CCCn2cc(nn2)CO[C@@H]1CN(C)Cc1ccc(C(=O)Nc2ccccc2N)cc1, CN(C)[C@@H]1C(=O)[C@@H](C(=O)NCNCCCC[C@H](N)C(=O)O)C(=O)[C@@]2(O)C(=O)[C@@H]3C(=O)c4c(O)cccc4[C@@](C)(O)[C@H]3C[C@@H]12, CC1(C)SC2C(NC(=O)C(C(=O)[O-])c3ccsc3)C(=O)N2C1C(=O)[O-].[Na+].[Na+] (configuration not stated), CC1=C(C(=O)O)N2C(=O)[C@@H](NC(=O)[C@H](N)c3ccccc3)[C@H]2SC1, CC1OC(OC2C(Oc3cc(O)c4c(c3)OC(c3ccc(O)cc3)CC4=O)OC(CO)C(O)C2O)C(O)C(O)C1O (configuration not stated), COc1ccc2c3c([nH]c2c1)[C@H](CO)N(Cc1ccc(cc1)Cl)C[C@]13CCN(CC1)Cc1nccs1, O=C(C[C@@H]1CC[C@H]2[C@@H](COC[C@H](O)CN2S(=O)(=O)c2ccccc2)O1)N[C@H]1CCN(Cc2ccccc2)C1, Cc1noc(C)c1S(=O)(=O)Nc1cccc2c1O[C@@H](CN(C)S(=O)(=O)c1cccs1)[C@@H](C)CN([C@H](C)CO)C2=O, CC(C)NC(=O)NCC[C@H]1CC[C@H](NC(=O)CN(C)C)[C@@H](CO)O1, COc1ccc(C#Cc2ccc3c(c2)[C@]2(C(=O)N3)[C@H](c3ccc(O)cc3)N3[C@H](c4ccccc4)[C@H](c4ccccc4)OC(=O)[C@H]3[C@@H]2C(=O)O)cc1, C[C@H]1CN([C@@H](C)CO)C(=O)Cc2cc(NS(=O)(=O)c3cn(C)cn3)ccc2O[C@@H]1CN(C)Cc1ccncc1, O=C(/C=C/c1ccc(CNc2ccc([C@H]3O[C@@H](CSc4ccncc4)C[C@H](c4ccccc4)O3)cc2)cc1)NO, CS(=O)(=O)N1CCC2(CC1)OCCO2, Cn1cnc(S(=O)(=O)N2CC[C@H]3NC(=O)C[C@H]32)c1, COc1ccccc1CNC(=O)C[C@@H]1CC[C@@H]2[C@H](COC[C@H](O)CN2C(=O)Nc2ccc(Cl)cc2)O1, Cc1noc(C)c1NC(=O)Nc1ccc2c(c1)C(=O)N([C@@H](C)CO)C[C@@H](C)[C@@H](CN(C)Cc1ccc(C(=O)O)cc1)OCCCC[C@H](C)O2, COc1ccc(CN(C)C[C@@H]2Oc3c(NC(=O)c4ccc(-c5nccs5)cc4)cccc3C(=O)N([C@@H](C)CO)C[C@H]2C)cc1, C[C@H](CO)N1C[C@H](C)[C@@H](CN(C)S(=O)(=O)c2ccccc2)OCCCC[C@H](C)Oc2ccc(NC(=O)c3ccccc3)cc2C1=O, COC(=O)C1=CC(CCCO)=C[C@@H](c2ccc(CN3CCCC3)cc2)N(Cc2sc3ccccc3c2Cl)C=C1C(=O)OC, C[C@H](CO)N1C[C@H](C)[C@@H](CN(C)Cc2ccc(Oc3ccccc3)cc2)Oc2c(NC(=O)C3CCCCC3)cccc2C1=O, COc1cccc(-c2cnc3c(c2)C(=O)N([C@H](C)CO)C[C@H](C)[C@H](CN(C)S(=O)(=O)c2cn(C)cn2)O3)c1, C[C@H]1CCCCO[C@@H](CN(C)S(=O)(=O)c2ccccc2)[C@@H](C)CN([C@@H](C)CO)C(=O)c2cc(NC(=O)c3ccccc3)ccc2O1

Growth inhibition call, active:
C[C@H]1CN([C@@H](C)CO)C(=O)c2cccc(NC(=O)Nc3ccc(C(F)(F)F)cc3)c2O[C@H]1CN(C)C(=O)Nc1ccc2c(c1)OCO2, C[C@@H]1CN([C@@H](C)CO)S(=O)(=O)c2ccc(C#Cc3ccccc3)cc2O[C@@H]1CN(C)C(=O)CN(C)C, Cc1cc2nc(C(=O)N[C@H]3CCN(C)C3)cc(-c3ccccc3Cl)c2c(C)c1-c1ccc(CO)cc1, O=C(Nc1cc(Cl)ccc1Cl)c1cc(Br)ccc1NS(=O)(=O)c1ccc(Cl)c([N+](=O)[O-])c1, CS(=O)(=O)O.CSc1ccc2c(c1)C(N1CCN(C)CC1)Cc1ccccc1S2 (configuration not stated), CC1(C)S[C@@H]2[C@H](NC(=O)[C@H](N)c3ccc(O)cc3)C(=O)N2[C@H]1C(=O)O, NC[C@@H]1O[C@H](C23CC4CC(CC(C4)C2)C3)Cc2c1ccc(O)c2O
